# Measured values: PubChem BioAssay AID493029 (Johns Hopkins Ion Channel Center, 2011)
# In all, about 1,000 compounds went through this assay and about 140 (14%) were called active. No rule for the calls is given here. The sample as a whole holds a higher share of actives than the screen did.
# Assay: non-target flux effects, untransfected CHO, cell-based, thallium flux, counter-screen for KCNQ2 inhibitor project (AID 493029);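 as to activity change: 0% = vehicle negative controls with stimulus buffer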
# Details: parental CHO cells, at 10 µM; active compounds read low
row,SMILES,activity change
1,O=C(NC(c1ccc(Cl)cc1)P(=O)(Oc1ccccc1)Oc1ccccc1)OCc1ccccc1 (configuration not stated),inactive
2,CN(C)CC1Oc2ccccc2OC1(O)c1ccccc1 (configuration not stated),-23% (active)
